25 compounds from PubChem BioAssay (NCATS) can be followed below.

Assay [1] in a line: qHTS for Inhibitors of Plasmodium falciparum (DD2) proliferation (AID 504314).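 For activity, negative = inhibition: parasite DNA measured by SYBR Green fluorescence after red cell lysis; plate controls were DMSO vehicle for no effect and artemisinin wells for full effect.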 Note: potency is the fitted concentration of half-maximal effect. A digest of the protocol: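 SYBR Green DNA-fluorescence growth assay: infected RBCs at 0.3% parasitemia, 2.5% hematocrit, 72 h compound exposure, 37C, 5% CO2; overnight lysis with dye at RT; normalized to 0.29 uM artemisinin and vehicle.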
(In general: qHTS replaces the single test concentration by a dilution series.)

Assay [2] can be described thus: qHTS for Inhibitors of Plasmodium falciparum (GB4) proliferation (AID 504315).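 For activity change, negative = inhibition: 0% = DMSO vehicle and -100% = 0.29 µM artemisinin control.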 Note: nearly all actives have a fitted effect of over 50% in size. Note: potency is the fitted concentration of half-maximal effect. A digest of the protocol:
(§1)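 Parasite growth measured as SYBR Green DNA fluorescence (ex 485, em 535 nm) after overnight lysis following 72 h culture at 37 °C, 0.3% parasitemia, 2.5% hematocrit. Values normalized against DMSO and 0.29 uM artemisinin controls, with plate-stack correction.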

Assay [3] can be described thus: qHTS for Inhibitors of Plasmodium falciparum (CP250) proliferation (AID 504320).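 For activity change, negative = inhibition: plate controls were DMSO vehicle for no effect and 0.29 µM artemisinin control for full effect.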 Note: potency is the fitted concentration of half-maximal effect. The method, boiled down: as §1
Assay [4] in a line: qHTS for Inhibitors of Plasmodium falciparum (7G8) proliferation (AID 504316).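 For activity change, negative = inhibition: series mostly up to about 6.7 µM; 0% = DMSO vehicle and -100% = 0.29 µM artemisinin full kill.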 Note: nearly all actives have a fitted effect of over 65% in size. Note: potency is the fitted concentration of half-maximal effect. The method, boiled down: as §1
Assay [5] can be described thus: qHTS for Inhibitors of Plasmodium falciparum (HB3) proliferation (AID 504318).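 For activity change, negative = inhibition: 0% = DMSO vehicle and -100% = artemisinin control.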 Note: nearly all actives have a fitted effect of over 60% in size. Note: potency is the fitted concentration of half-maximal effect. The method, boiled down: as §1
Assay [6] concerns the target Cytochrome P450 2C9 (Homo sapiens) (UniProt P11712). Description: qHTS Assay for Inhibitors and Substrates of Cytochrome P450 2C9 (AID 883). Note: % is set by controls: 0 for no effect and ±100 for the full control effect; nearly all actives have a fitted effect of over 60% in size. The method, boiled down: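 A luminogenic readout tracked human CYP2C9 (10nM) converting deoxyluciferin (100uM, at KM) in 25mM KPO4 during 60 min at 37C with regenerated NADPH. Values normalized to 57uM sulphaphenazole as complete inhibition.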

Assay [7] has as its target Cytochrome P450 3A4 (Homo sapiens) (UniProt P08684). Kind of assay: qHTS Assay for Inhibitors and Substrates of Cytochrome P450 3A4 (AID 884). Note: series mostly up to about 57 µM; % is set by controls: 0 for no effect and ±100 for the full control effect; nearly all actives have a fitted effect of over 50% in size. A digest of the protocol:
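Luminescent readout of luciferin produced by CYP3A4 (20 nM) dealkylation of Luciferin-PPXE, 25 uM (its KM). NADPH-driven reaction ran 60 min at RT after 10 min compound preincubation; data scaled to 57 uM ketoconazole as 100% inhibition.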

In assay [8] the target is Cytochrome P450 2D6 (Homo sapiens) (UniProt P10635). Description: qHTS Assay for Inhibitors and Substrates of Cytochrome P450 2D6 (AID 891).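 Note: luciferin methyl ether substrate demethylated by CYP2D6 with NADPH regeneration; % is set by controls: 0 for no effect and ±100 for the full control effect; nearly all actives have a fitted effect of over 60% in size.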 A digest of the protocol:
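Luminescent read-out of luciferin formed by 5 nM human CYP2D6 demethylating 30 uM Luciferin-ME EGE (Km level) over 60 min at room temperature after NADPH regeneration addition. Data normalized to full inhibition by 1.43 uM quinidine.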

For assay [9], the target named is Cytochrome P450 2C19 (Homo sapiens) (UniProt P33261). Description: qHTS Assay for Inhibitors and Substrates of Cytochrome P450 2C19 (AID 899). For activity, negative = inhibition: % is set by controls: 0 for no effect and ±100 for the full control effect. Note: nearly all actives have a fitted effect of over 60% in size. Note: potency is the fitted concentration of half-maximal effect. The method, boiled down: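 NADPH-dependent conversion of Luciferin-H EGE (10uM, at KM) by 5nM enzyme in 50mM KPO4, 60 min at 37C following 10 min compound preincubation. Stopped with luciferin detection buffer; luminescence read after 20 min.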

Assay [10] concerns the target Cytochrome P450 3A4 (Homo sapiens) (UniProt P08684). Description: qHTS Assay for Activators of Cytochrome P450 3A4 (AID 885). Note: nearly all actives have a fitted effect of over 65% in size. A digest of the protocol: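 Activators are scored by enhanced luminescence from CYP3A4 conversion of luciferin-PPXE (25uM, equal to KM) to luciferin, after 60 min at RT with an NADPH-regenerating system.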

Structures are written as SMILES. Inconclusive results are not listed. Where a structure was tested more than once in an assay, its records may differ in their call. Activity calls are given as the source filed them. Calls come from the whole dose curve; as a rule, active = well fitted curve in the direction sought with a large enough effect; inconclusive = small, poorly fitted or top-dose-only effect, or another doubt; inactive = no such curve, though single readings can be large; an effect the other way counts as inactive or inconclusive.

Sequence of Cytochrome P450 2C19 (Homo sapiens) (P33261 whole entry, looked up): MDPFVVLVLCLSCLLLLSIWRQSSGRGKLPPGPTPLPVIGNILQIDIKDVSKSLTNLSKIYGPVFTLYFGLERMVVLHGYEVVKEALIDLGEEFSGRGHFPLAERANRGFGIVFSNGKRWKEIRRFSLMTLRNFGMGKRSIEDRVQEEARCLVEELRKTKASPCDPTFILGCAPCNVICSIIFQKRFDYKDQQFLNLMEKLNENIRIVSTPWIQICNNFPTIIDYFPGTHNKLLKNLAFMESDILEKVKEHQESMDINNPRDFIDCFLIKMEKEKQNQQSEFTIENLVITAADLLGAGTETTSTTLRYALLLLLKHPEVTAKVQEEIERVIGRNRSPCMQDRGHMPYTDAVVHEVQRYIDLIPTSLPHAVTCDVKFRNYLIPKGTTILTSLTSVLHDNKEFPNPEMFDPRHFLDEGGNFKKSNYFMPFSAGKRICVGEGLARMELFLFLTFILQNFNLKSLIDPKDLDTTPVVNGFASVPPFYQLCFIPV
Sequence of Cytochrome P450 3A4 (Homo sapiens) (P08684 whole entry, looked up): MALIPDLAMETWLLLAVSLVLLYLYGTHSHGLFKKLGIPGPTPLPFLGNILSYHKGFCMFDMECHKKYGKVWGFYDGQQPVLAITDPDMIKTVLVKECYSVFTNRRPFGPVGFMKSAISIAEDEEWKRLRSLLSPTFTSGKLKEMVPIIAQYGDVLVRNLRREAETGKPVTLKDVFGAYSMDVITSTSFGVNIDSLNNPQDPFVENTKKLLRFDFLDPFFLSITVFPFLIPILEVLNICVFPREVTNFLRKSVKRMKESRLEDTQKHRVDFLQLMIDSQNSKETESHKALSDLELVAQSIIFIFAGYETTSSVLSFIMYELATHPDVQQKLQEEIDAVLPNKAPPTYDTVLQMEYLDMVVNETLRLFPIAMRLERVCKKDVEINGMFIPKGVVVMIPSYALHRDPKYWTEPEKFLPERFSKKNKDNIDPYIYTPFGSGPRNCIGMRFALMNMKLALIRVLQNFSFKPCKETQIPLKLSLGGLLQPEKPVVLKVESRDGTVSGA
Sequence of Cytochrome P450 2C9 (Homo sapiens) (P11712 whole entry, looked up): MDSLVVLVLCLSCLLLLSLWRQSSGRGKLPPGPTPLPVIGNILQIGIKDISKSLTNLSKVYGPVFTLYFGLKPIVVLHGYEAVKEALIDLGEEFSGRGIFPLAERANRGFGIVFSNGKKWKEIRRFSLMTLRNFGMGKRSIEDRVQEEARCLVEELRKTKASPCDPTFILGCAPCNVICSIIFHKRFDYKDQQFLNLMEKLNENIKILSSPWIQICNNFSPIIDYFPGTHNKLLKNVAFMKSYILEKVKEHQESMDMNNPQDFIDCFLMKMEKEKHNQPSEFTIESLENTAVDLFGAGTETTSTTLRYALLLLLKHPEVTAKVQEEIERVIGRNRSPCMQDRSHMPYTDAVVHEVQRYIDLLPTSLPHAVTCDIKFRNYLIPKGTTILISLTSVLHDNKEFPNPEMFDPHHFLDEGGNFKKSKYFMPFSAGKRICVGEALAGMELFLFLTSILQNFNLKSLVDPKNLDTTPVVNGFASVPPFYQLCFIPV
Sequence of Cytochrome P450 2D6 (Homo sapiens) (P10635 whole entry, looked up): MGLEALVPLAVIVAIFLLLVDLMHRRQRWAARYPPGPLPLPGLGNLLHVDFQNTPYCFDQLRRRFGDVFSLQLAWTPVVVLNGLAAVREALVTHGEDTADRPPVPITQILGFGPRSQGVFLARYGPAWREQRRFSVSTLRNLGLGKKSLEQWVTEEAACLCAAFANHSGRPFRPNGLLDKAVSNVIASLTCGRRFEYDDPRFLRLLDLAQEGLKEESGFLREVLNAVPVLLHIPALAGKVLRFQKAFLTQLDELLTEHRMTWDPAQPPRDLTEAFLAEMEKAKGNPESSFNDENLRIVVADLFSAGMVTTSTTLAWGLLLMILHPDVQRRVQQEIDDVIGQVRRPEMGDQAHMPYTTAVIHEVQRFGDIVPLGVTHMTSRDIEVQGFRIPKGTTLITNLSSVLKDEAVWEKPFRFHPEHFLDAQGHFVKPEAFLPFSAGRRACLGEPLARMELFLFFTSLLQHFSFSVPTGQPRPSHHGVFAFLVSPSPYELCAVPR

Regarding `O=C1c2ccccc2C(=O)N1CCCC[C@]12Cc3c(ccc4ccccc34)[C@H](O1)c1c(cc(-c3ccccc3)oc1=O)O2`, the values for the Potency in [1], in assay [2] and in [3] were 753 nM (active), 536 nM (active) and 1510 nM (active), respectively.
On to `C[C@@H]1C(c2ccccc2)=Cc2[nH]c(=O)[nH]c2C[C@@H]1C(=O)N1CCCC1`, for which the Potency entry in assay [1], in assay [2], in [4], in [5] and in assay [3] was “inactive” in each case.
As for `C#CCN1C(=O)CC[C@@]23C1=NC(C(=O)OC)=C(C(=O)OC)[C@@H]2N(Cc1ccccc1)c1ccccc13`, the Potency result in assay [1], in [2], in assay [4], in assay [5] and in assay [3] was “inactive” each time.
`COC(=O)[C@H](Cc1ccccc1)NC(=O)O[C@@H]1C(=O)c2cc(Br)ccc2O[C@H]1c1ccc2c(c1)OCO2`: the Potency entry in assay [1], in [2], in assay [4], in assay [5] and in assay [3] was “inactive” each time.
In the case of `COC(=O)C1C[C@@]23C(=NN=C(SC)C2N(C)c2ccc(OC)cc23)N1C(C)=O` (stereo not given in full), the Potency entry in assay [1], in [2], in assay [4], in assay [5] and in [3] was “inactive” each time.
With `COc1ccc(-c2nc3c(c4c2C[C@H](c2ccccc2)OC4)CN(S(=O)(=O)c2ccc(NC(C)=O)cc2)CC3)c(C)c1`, in [1], the activity, negative = inhibition is -0.765% [at 1.12 µM] (inactive). Besides, the Potency entry in assay [2] and in [3] was “inactive” in each case.
As to `COc1ccc(O[C@H]2C=C[C@@H](c3ccccc3)O[C@H]2COC(=O)CCC(C)=NOC[C@@H](O)COCc2ccco2)cc1`, the Potency entry in assay [1], in assay [2] and in assay [3] was “inactive” throughout.
For `Cc1cc2c(c(=O)o1)[C@H]1O[C@](CCCCN3C(=O)c4ccccc4C3=O)(Cc3cc(C#N)ccc31)O2`, the Potency result in assay [1], in assay [2] and in assay [3] was “inactive” each time.
Turning to `COC(=O)[C@H](Cc1ccccc1)NC(=O)O[C@@H]1C(=O)c2cc(OC)ccc2O[C@H]1c1ccc(OC)c(Br)c1`, the Potency entry in assay [1], in assay [2], in assay [5] and in assay [3] was “inactive” in each case.
Consider `COC(=O)c1cc(C(=O)OC)n2c(C)cc3ccccc3c12`, for which the Potency result in assay [1], in [2], in assay [4] and in assay [3] was “inactive” each time.
With `CCN1C(=O)NC(c2ccccc2)C(C(=O)OC)=C1C` (stereo not given), the Potency result in assay [1], in assay [2], in [4] and in assay [3] was “inactive” throughout.
Consider `COC1=C[C@H](C(=O)NCc2ccccn2)[C@H](C)[C@@H](c2ccccc2)CC1=O`, for which the Potency entry in assay [1], in assay [2], in [4] and in assay [3] was “inactive” in each case.
Take `C=CCN1C(=O)CC[C@@]23C1=NC(C(=O)OC)=C(C(=O)OC)[C@@H]2N(CC#CC)c1ccccc13`: the Potency entry in [1], in assay [2] and in assay [3] was “inactive” each time.
Consider `Cc1c(O)ccc2c1OCO2`, for which the activity change, negative = inhibition in [6] was -0.37% [at 11.4 µM] (inactive); in assay [7] it was -25.6% [at 11.4 µM] (inactive); in assay [8] it was -1.17% [at 11.4 µM] (inactive). Moreover, the activity, negative = inhibition in assay [9] is 39.4% [at 11.4 µM] (inactive). Also, the Potency result in [1], in [2], in [4], in assay [5] and in assay [3] was “inactive” throughout.
For `C[C@H]1C[C@@H](C)O[C@@]2(C1)C(=O)N(CC1CC1)c1ccccc12`, the Potency result in [1], in assay [2], in assay [4], in [5] and in [3] was “inactive” throughout.
For `COc1ccc(-c2nc3c(c4c2C[C@H](c2ccccc2)OC4)CN(C(=O)Nc2cccc(C#N)c2)CC3)c(C)c1`, the activity, negative = inhibition in assay [1] is 2.23% [at 1.12 µM] (inactive). The Potency entry in assay [2], in assay [4], in [5] and in assay [3] was “inactive” throughout.
Take `COC(=O)N1C2CC3(C)C=C(C)OC1(C)C3c1ccccc12` (stereo not given): the Potency result in assay [1], in [2], in assay [4], in assay [5] and in assay [3] was “inactive” each time.
Regarding `COC(=O)c1cc(C(=O)OC)n2ccc3cc(OC)c(OC)cc3c12`, the Potency entry in assay [1], in assay [2], in assay [4], in assay [5] and in [3] was “inactive” each time.
On to `CCCCC1=CC2=C(c3ccco3)C(=O)C(C)(OC(=O)c3ccc(OC)cc3)C(=O)C2=CN1CCCN(CC)CC` (stereo not given), for which the Potency result in assay [1], in assay [2] and in assay [3] was “inactive” throughout.
Turning to `COC(=O)CCCC1=CC2=CC(=O)C(C)(OC(=O)c3cccs3)C(=O)C2=CN1C1CCCC1` (stereo not given), the activity, negative = inhibition in [1] is -0.45% [at 1.12 µM] (inactive). Moreover, the Potency entry in assay [2], in [4] and in [3] was “inactive” in each case.
Regarding `COC1=C[C@H](C(=O)N2CCCC2)[C@H](C)[C@@H](c2ccccc2)CC1=O`, the Potency result in [1], in assay [2] and in assay [3] was “inactive” in each case.
Regarding `O[C@H](CC#CCOc1ccccc1)COCc1ccccc1`, the Potency result in assay [1], in [2] and in assay [3] was “inactive” each time.
Consider `COC(=O)c1c(C(=O)OC)c2c3ccccc3cc(C3CC3)n2c1C(=O)OC`, for which the Potency result in assay [1], in assay [2], in assay [4] and in [3] was “inactive” in each case.
Consider `COc1ccc(-c2nc3c(c4c2C[C@H](c2ccccc2)OC4)CN(C(=O)c2ccco2)CC3)c(C)c1`, for which the activity, negative = inhibition in [1] was -2.96% [at 1.12 µM] (inactive). Besides, the Potency in assay [4] is 1.69 µM (active). Further, in [3], the Potency result was “inactive”.
Consider `CCCCCCCC1=Cc2ccccc2C(CC(C)=O)N1C(=O)OC` (stereo not given), for which, in assay [10], the activity change, positive = activation was -59.5% [at 11.4 µM] (inactive). The Potency in [9] was 2510 nM (active); in [4], 1.69 µM (active) and inactive; in [5], 1690 nM (active). For the same compound, the Potency result in [2] is “inactive”.
